Results from PubChem BioAssay AID1259370 (Center for Chemical Genomics, University of Michigan, 2018).
The campaign covered roughly 94,000 compounds. About 680 (0.72%) were called active. The sample as a whole holds a higher share of actives than the screen did. A number with no mark means an inactive call. Rule as the data show it: active = z-score above about 3.2; inactive = the rest.

Molecular target: M-phase inducer phosphatase 2 (Homo sapiens) + Cyclin-dependent kinase 2 (Homo sapiens) + Cyclin-A2 (Homo sapiens) (UniProt P30305+P24941+P20248)
Experiment: primary biochemical HTRF screen for inhibition of M-phase inducer phosphatase 2 binding to cyclin-dependent kinase 2/cyclin A (AID 1259370)
Settings: HTRF CDC25B-CDK2/CyclinA binding, anti-His/anti-Flag; hits give high values

Compound	z-score
Cc1nc(-n2cnc3ccccc32)c2c3c(sc2n1)CCC3	-2.24
CCOC(=O)C(Sc1nc(N2CCOCC2)c2c(c1C#N)CC(C)(C)OC2)c1ccccc1 (centres undefined)	-1.85
CCOC(=O)CNC(=O)N1CCCC1c1ccco1 (centres undefined)	-1.79
CCc1cccc(-n2nnc(S(=O)(=O)c3ccc(C)cc3)c2C)c1	-0.89
COc1cccc(-c2cn3nc(C)sc3n2)c1	-1.51
COc1cccc(C2CC(=O)N3CN(c4ccc(Br)cc4)CSC3=C2C#N)c1 (centres undefined)	7.44 (active)
CC(C)Cc1c(O)nc(SCC(=O)NCc2ccco2)[nH]c1=O	0.23
CCSc1nc2c(c(=O)[nH]1)C(c1ccc(OC)c(Br)c1)CC(=O)N2 (centres undefined)	-0.2
NC(=O)C1CCN(C(=O)C(=O)c2c[nH]c3ccccc23)CC1	-2.56
Cn1c(=O)n(CCc2ccccc2)c(=O)c2c3c(sc21)COC(C)(C)C3	-1.21
Clc1ccc(N2CCCC2)nn1	0.42
CC(C)S(=O)(=O)c1cscc1N/C=C(/C#N)C(=O)c1cccs1	8.41 (active)
CC1CC(C)CN(C(=O)C(=O)c2c[nH]c3ccccc23)C1 (centres undefined)	-1.24
CCN1CCCC1CNC(=O)c1nnc(CS(=O)(=O)c2ccccc2)o1 (centres undefined)	7.59 (active)
O=C(NC1CCc2ccccc21)c1cc2c(s1)CCC2 (centres undefined)	-1.04
CC(C)CCNC(=O)C1CCC(CNc2c(N3CCC(C)CC3)c(=O)c2=O)CC1 (centres undefined)	-0.9
COc1ccccc1N1C(=O)C2C(c3ccccc3C)OC3(C(=O)c4ccccc4C3=O)C2C1=O (centres undefined)	0.1
N#CC1=C(N)OC2=C(C(=O)CCC2)C1c1cccc(O)c1 (centres undefined)	-0.34
COc1ccc(-c2n[nH]c3c2C(c2cccc(Br)c2)NC3=O)cc1 (centres undefined)	0.39
COc1ccc(C2CC(=O)c3cc(-c4nc(-c5ccc(F)cc5)cs4)c(=O)[nH]c3C2)cc1 (centres undefined)	-1.13
COc1cc(C2CC(=O)Nc3c2cc(Br)c2ccccc32)ccc1O (centres undefined)	-0.73
CCCc1c(C)nc2ncnn2c1Nc1ccc(CC)cc1	-2.22
COc1cc(NC(=O)c2nn3c(C(F)(F)F)cc(-c4cccs4)nc3c2Cl)cc([N+](=O)[O-])c1	-3.72
CCn1c(SCC(=O)Nc2c(C)cc(C)cc2C)nc2c(c1=O)SCC2	-0.71
CCN1CCN(c2c(C(=O)c3ccccc3)cnc3cc4c(cc23)OCCO4)CC1	2.74
O=c1c2cccnc2n(Cc2ccc(F)cc2)c(=O)n1Cc1ccco1	0.9
C=CCOc1ccc(C2C3=C(CCCC3=O)NC3=C2C(=O)CCC3)cc1	15.9 (active)
Cc1cc(C)cc(NS(=O)(=O)c2ccc3c(c2)n(C)c(=O)n3C)c1	-1.42
O=C(O)C1CCCN(c2cnccn2)C1 (centres undefined)	0.23
